# Results published in PubChem BioAssay (NCI).
# This is part of a sample that, as a whole, favours compounds with a hit. Of some 83,000 tested, about 20% had one in any assay.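 48-hour exposure, single concentration, 96-well plates; percent growth endpoint where 0 means no net growth. Active: below 10.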 Values without a mark were called inactive. Active and inactive are the calls of the source.
# Experiments:
# Experiment in all cases: NCI-60 one-dose screen, 48 h (100 = growth as untreated, 0 = no growth, -100 = all killed)
# HCT-15 colon = conditions: 10 µM unless noted
# HT29 colon = conditions: 10 µM unless noted
# SNB-75 CNS = conditions: 10 µM unless noted
# SNB-19 CNS = conditions: 10 µM unless noted
# U251 CNS = conditions: 10 µM unless noted
# SK-MEL-5 melanoma = conditions: 10 µM unless noted
# LOX IMVI melanoma = conditions: 10 µM
# SK-MEL-28 melanoma = conditions: 10 µM unless noted
# SK-MEL-2 melanoma = conditions: 10 µM unless noted
# EKVX NSCLC = conditions: 10 µM unless noted
# SN12C renal = conditions: 10 µM unless noted
# UO-31 renal = conditions: 10 µM unless noted
# TK-10 renal = conditions: 10 µM unless noted
# ACHN renal = conditions: 10 µM unless noted
# CAKI-1 renal = conditions: 10 µM unless noted
# A498 renal = conditions: 10 µM unless noted
# CCRF-CEM leukemia = conditions: 10 µM unless noted
# MOLT-4 leukemia = conditions: 10 µM unless noted
# PC-3 prostate = conditions: 10 µM unless noted
# UACC-62 melanoma = conditions: 10 µM unless noted
Compound,growth (HCT-15 colon),growth (HT29 colon),growth (SNB-75 CNS),growth (SNB-19 CNS),growth (U251 CNS),growth (SK-MEL-5 melanoma),growth (LOX IMVI melanoma),growth (SK-MEL-28 melanoma),growth (SK-MEL-2 melanoma),growth (EKVX NSCLC),growth (SN12C renal),growth (UO-31 renal),growth (TK-10 renal),growth (ACHN renal),growth (CAKI-1 renal),growth (A498 renal),growth (CCRF-CEM leukemia),growth (MOLT-4 leukemia),growth (PC-3 prostate),growth (UACC-62 melanoma)
Oc1ccc(Cl)cc1Cc1cc(Cl)ccc1O,13.7%,86.3%,48.3%,41.5%,34.8%,9.09% (active),42.9%,35.6%,5.31% (active),60.9%,11.4%,22.9%,113%,26.1%,83.5%,63.6%,22.7%,41.3%,,
NNc1ccc(Cl)cc1Cl,79.8%,94.2%,80.7%,92.5%,,86.1%,67.5%,120%,92.4%,81.1%,78.3%,,94.3%,,58.8%,97.2%,27.7%,52.7%,60.4%,37.2%
CC1CC(C)(C)OB(OC(C)CC(C)(C)OB2OC(C)CC(C)(C)O2)O1 (configuration not stated),104%,99.2%,115%,104%,94.2%,,93.7%,104%,103%,,101%,90.9%,93.6%,108%,105%,118%,104%,99.2%,,106%
O=C1C=CC(=O)c2c(O)c(CO)c(CO)c(O)c21,37.8%,60%,55.9%,103%,105%,73.8%,73.5%,,119%,105%,101%,75.5%,107%,95.3%,93.4%,120%,78.5%,86.6%,,93.3%
c1ccc(C2NCCNC2c2ccccc2)cc1 (configuration not stated),102%,101%,87.5%,102%,,104%,99.1%,111%,98.7%,103%,102%,80.9%,110%,108%,97.6%,80.6%,104%,99.7%,98.6%,102%
Nc1nc(N)c2cc(Sc3cccc(C(F)(F)F)c3)ccc2n1,24.3%,14.5%,42.7%,34.6%,19.2%,21.4%,17.4%,58.4%,68.5%,23.7%,26.5%,21.3%,43.5%,26.6%,9.5% (active),54%,33.2%,14.3%,,30.3%
CCCCCCCCCCCCCCCc1ccc(C(=O)C[n+]2ccccc2)cc1,-48.6% (active),-39.3% (active),-55% (active),-84.1% (active),-42.2% (active),,-55.9% (active),-14.5% (active),-80.9% (active),-51.6% (active),-60.7% (active),-97.2% (active),,,,41.1%,-62.1% (active),-76.3% (active),-90.7% (active),-27.6% (active)
O=C1C=CC(=O)N1c1ccc(O)cc1,102%,112%,98.1%,103%,99.9%,,99.8%,107%,107%,109%,104%,,,94.3%,107%,104%,81%,104%,98.3%,
O=C1C(=O)c2cc([N+](=O)[O-])ccc2-c2ccccc21,-53.7% (active),-79.4% (active),-98.2% (active),-93.8% (active),-81.5% (active),-99.6% (active),-88.4% (active),-97% (active),,-88.8% (active),,-87.7% (active),-85.2% (active),-99.3% (active),-68.6% (active),110%,-13.5% (active),0.151% (active),,-94.2% (active)
COc1cc(-c2ccc(-[n+]3nc(-c4ccc([N+](=O)[O-])cc4)nn3-c3ccc([N+](=O)[O-])cc3)c(OC)c2)ccc1-[n+]1nc(-c2ccc([N+](=O)[O-])cc2)nn1-c1ccc([N+](=O)[O-])cc1,29.7%,-6.65% (active),-35.8% (active),40.8%,,,-75.5% (active),73.1%,1.62% (active),,2.95% (active),,-9.35% (active),9.61% (active),-9.54% (active),-22.2% (active),12.7%,17.9%,47.9%,85.9%
CCCCCCCCCCCC[S+](C)CC(=O)[O-] (configuration not stated),84.6%,44.7%,29.7%,,43.7%,-62.3% (active),32.9%,62.9%,51.7%,22.2%,13.7%,,20.6%,61.4%,38.7%,95.4%,11.9%,32.9%,25%,31.8%
O=[n+]1c2ccccc2n([O-])c2cc(Cl)ccc21,43.7%,74.1%,50.7%,94.2%,,,,99.2%,,,62.3%,,102%,20.7%,19.3%,81.6%,-6.38% (active),-30.4% (active),50.2%,81%
CN(C)CC(C)(CN(C)C)C(=O)/C=C/c1c(Cl)cccc1Cl,-65.6% (active),12.2%,64.5%,,40.4%,56.3%,-100% (active),4.32% (active),79.7%,5.55% (active),50.9%,,-8.98% (active),-100% (active),52.7%,119%,-4.65% (active),-19.3% (active),46.2%,20.1%
NC(=S)N/N=C/c1ncccc1O,33.7%,28.5%,26.7%,29.1%,,,10.5%,,103%,44.1%,20.5%,1.36% (active),71.2%,,15.1%,,1.76% (active),4.88% (active),,18.3%
CCCC[n+]1c(/C=C\c2c(OC)cc(OC)cc2OC)ccc2ccccc21,35.1%,-33.5% (active),-13.2% (active),19%,,-97.2% (active),-75.5% (active),-10.8% (active),-44.7% (active),,3.62% (active),1.45% (active),-12.7% (active),9.92% (active),-41.6% (active),-23.4% (active),1.26% (active),-22.5% (active),,-37.2% (active)
Cc1cc(C(N)=O)cc(C)c1C(=O)OCCCl,111%,106%,100%,109%,,101%,97.5%,110%,119%,89.1%,98.3%,86.2%,106%,108%,97.6%,98.8%,112%,95.8%,,102%
Cc1nn(CCO)c(C)c1N=[N+]([O-])c1c(C)nn(CCO)c1C,-4.21% (active),-14% (active),52.4%,98.2%,,71.5%,16%,83.2%,58.1%,,60%,-93.6% (active),,-42.8% (active),,105%,1.91% (active),,76.6%,61%
